# TDP1 cell noCPT: qHTS for Inhibitors of human tyrosyl-DNA phosphodiesterase 1 (TDP1): qHTS in cells in absence of CPT; DT40 Tdp1-/- hTDP1 cells, no CPT, ATP luminescence, 48 h; Potency, µM (highest dose often 46.2 µM), for inactives: top-dose activity change, negative = growth inhibition, most hits filed as inhibitors; hit rate 15% among 420,000; AID 686978, 2013; further: potency means the concentration at half of the fitted maximal effect; nearly all actives have a fitted effect of over 55% in size
#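 Chicken DT40 Tdp1-/- cells complemented with human TDP1, screened without camptothecin (DMSO vehicle only), 400 cells/well. Compounds pin-transferred, cells incubated at 37 °C for at least 48 hr. Growth read as ATP-dependent luminescence (CellTiter-Glo, 30 min at RT).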
# HT1080NT lethal: qHTS for induction of synthetic lethality in tumor cells producing 2HG: qHTS for the HT-1080-NT fibrosarcoma cell line; HT-1080-NT fibrosarcoma viability, CellTiter-Glo ATP luminescence, 48 h; Potency, µM (highest dose often 46.1 µM), without a hit: at the top dose activity, negative = less viability, most hits filed as cytotoxic; hit rate 1.6% among 360,000; AID 686970, 2013;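 further: NT is the 2HG producing partner of a matched IDH1 knockdown line; potency means the concentration at half of the fitted maximal effect; 0% = DMSO-treated cells and -100% = media-only wells without cells; nearly all actives have a fitted effect of over 55% in size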
#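 750 cells/well, RPMI + 5% FBS; 2 h settle, compound pin-transfer, 48 h at 37 degrees C. CellTiter-Glo 10 min RT, luminescence. Normalized to DMSO and media-only wells.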
# uPA surface inh: qHTS for Inhibitors of Cell Surface uPA Generation; AID 540303, 2011; cell surface uPA generation assay, qHTS; Potency, µM (titrated, usually from 38.3 µM), without a hit: at the top dose activity change, negative = inhibition, actives largely listed as inhibitors; hit rate 0.31% among 330,000; active means well fitted inhibition curve with a large enough effect; inconclusive means small, poorly fitted or top-dose-only effect; inactive means no such curve, though single readings can be large or run the other way; tested in mouse RAW 264.7 cells; further: potency means the concentration at half of the fitted maximal effect; nearly all actives have a fitted effect of over 55% in size
# DT40 TDP1 CPT: qHTS for Inhibitors of human tyrosyl-DNA phosphodiesterase 1 (TDP1): qHTS in cells in presence of CPT; chicken DT40 Tdp1-/-;hTDP1 cells + 20 nM CPT, ATP luminescence, 48 h; Potency, µM (series often up to 46.2 µM), without a hit: top-dose activity change, negative = growth inhibition, hits mostly inhibitors; hit rate 12% among 420,000; further: potency means the concentration at half of the fitted maximal effect; nearly all actives have a fitted effect of over 55% in size
#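 Chicken DT40 Tdp1-/- cells complemented with human TDP1, 400 cells/well, exposed to compounds plus 20 nM camptothecin for at least 48 h at 37 C; viability read as ATP content by CellTiter-Glo luminescence.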
# HT1080 IDH1KD tx: qHTS for induction of synthetic lethality in tumor cells producing 2HG: qHTS for the HT-1080-IDH1KD cell line; HT-1080 IDH1 knockdown viability, ATP luminescence, 48 h; Potency, µM (top dose mostly 46.1 µM), for inactives: at the top dose activity, negative = toxicity, actives largely listed as cytotoxic; hit rate 2% among 360,000;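 further: potency means the concentration at half of the fitted maximal effect; 0% = DMSO wells and -100% = cell-free medium wells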
#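 Using the IDH1-knockdown HT-1080 line run in the same batch and compound series as the NT line, viability after 48 h at 37 °C was determined by CellTiter-Glo luminescence and expressed as % activity.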
# IL1B secr inh: qHTS for Inhibitors of Inflammasome Signaling: IL-1-beta AlphaLISA Primary Screen; THP-1 LPS/ATP IL-1B secretion, AlphaLISA, 16 h; hits give low values; activity change, % at 57.5 µM; hit rate 4.7% among 360,000; in the data active means activity change below about -50%; inconclusive means mostly about -30% to -49%
#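 Secreted IL-1B measured by AlphaLISA bead assay after 16 h compound exposure of THP-1 cells; compounds (final up to 57.5 uM) added 1 h before LPS (250 ng/mL) and ATP (1.25 mM) stimulation; lower signal means less secretion.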
# * marks the source's active call; other numbers are inactive results; i = inactive; ? = inconclusive; nt = no result shown. The list is not random: actives were taken first. Their share in the collection is about 19%. Unless noted, the call rests on the fitted dose curve; in most records, active means well fitted curve in the direction sought with a large enough effect; inconclusive means small, poorly fitted or top-dose-only effect, or another doubt; inactive means no such curve, though single readings can be large; an effect the other way counts as inactive or inconclusive. Unless noted, on the % scale 0 is the no-effect control and ±100 the full control effect.
SMILES,TDP1 cell noCPT,HT1080NT lethal,uPA surface inh,DT40 TDP1 CPT,HT1080 IDH1KD tx,IL1B secr inh
C[C@H](CO)N1C[C@H](C)[C@@H](CN(C)Cc2ccc3cccnc3c2)OCc2cnnn2CCCC1=O,-2.4%,0.5%,nt,-7.8%,-0.2%,1.9
Cc1ccc(C)c(N2CCN(CCCNC(=O)c3ccc4nc(N5CCCCC5)sc4c3)CC2)c1,10.3µM*,nt,nt,18.4µM*,nt,nt
c1ccc(CCCNc2ncnc3nc[nH]c23)cc1,20.6µM*,9.0%,-5.3%,?,-2.3%,3.8
COc1cccc(Oc2ccc(C(F)(F)F)cc2N)c1,-6.7%,-13.0%,-0.6%,-26.5%,-19.2%,-69.5*
Cc1nc(C)c(C(=O)N2CCCC(C(=O)c3cc(F)ccc3F)C2)s1 (stereo not given),?,-1.1%,-2.9%,-29.5%,0.7%,i
CC(C)(C)CN1CCNC[C@H]1Cc1ccc(O)cc1,-27.6%,0.5%,-5.8%,?,0.2%,-24.2
O=S(=O)(NCCCCCCc1ccccc1)c1cccc2c(Cl)cccc12,?,nt,nt,21.1µM*,nt,nt
CC(C)c1cc(C(=O)N/N=C/c2c[nH]c3ccccc23)n[nH]1,?,0.0%,-27.2%,?,-1.2%,-5.1
CCC(Sc1nnc(C)n2c1cc1occc12)C(=O)Nc1ccccc1F (stereo not given),25.9µM*,nt,nt,20.6µM*,nt,nt
COc1ccc2cc3cc(C(=O)Nc4cc(C)c(Cl)cc4OC)oc3nc2c1,?,nt,nt,-0.7%,nt,nt
CC(=O)Nc1ccc(C(=O)N/N=C/c2ccccc2OCc2ccccc2)cc1,20.6µM*,16.4µM*,-8.7%,?,20.6µM*,13.1
CCOc1ccc(Oc2ccc(NC(=O)CSc3nncn3C)cc2)cc1,-8.9%,-9.6%,-1.4%,-11.1%,-18.5%,-4.6
CCOc1cc(C2C(C(=O)OC)=C(C)NC3=C2C(=O)c2ccccc23)cc(Br)c1OCC (stereo not given),5.17µM*,nt,nt,?,nt,nt
O=C(NCc1cccc(Cl)c1)c1ccc(-n2cncn2)c2ccoc12,?,0.6%,nt,16.4µM*,-3.0%,-27.9
COc1cc(CN(CC(C)C)S(=O)(=O)c2ccccc2Br)cc(OC)c1,?,-14.5%,?,?,-17.0%,-17.9
OC[C@@H]1CN(Cc2cccs2)C[C@H](n2cnc3c(NCc4ccco4)ncnc32)O1,-8.3%,?,nt,0.9%,0.0%,0.0
CC1=C([N+](=O)[O-])C(c2ccccc2Cl)NC(=O)N1C (stereo not given),1.5%,14.1%,-2.2%,29.1%,8.3%,-4.8
COc1ccc(NC(=S)c2ccccc2)cc1,-22.1%,2.7%,-2.7%,-8.3%,6.8%,-81.5*
Cc1nnc(NC(=O)c2c(-c3ccccc3Cl)noc2C)s1,-28.5%,-14.9%,2.7%,-0.7%,-2.2%,42.4
CCCCNC(=S)N/N=C/C1=CCC2CC1C2(C)C (stereo not given),18.4µM*,-4.3%,-0.5%,?,-10.4%,14.6
Cc1cc(F)cc(-c2cc(C(=O)NCc3ccccn3)[nH]n2)c1,-5.1%,?,nt,-6.0%,20.5%,-86.1*
CS(=O)(=O)c1ccc(C(=O)NC2CCCc3ccccc32)cc1 (stereo not given),-9.4%,11.0%,nt,2.0%,19.2%,-9.9

# Screening results deposited in PubChem by National Center for Advancing Translational Sciences (NCATS).
